Test in all cases: NCI-60 one-dose screen, 48 h (100 = growth as untreated, 0 = no growth, -100 = all killed)
The test system of assay [1] is NCI-H23 lung. The note with it: 10 µM unless noted.
The subject of assay [2] is NCI-H226 lung. The settings on record: 10 µM unless noted.
For assay [3], the system named is NCI-H322M lung. The settings on record: 10 µM unless noted.
Assay [4] has as its system HOP-62 NSCLC. The note with it: 10 µM unless noted.
The subject of assay [5] is NCI-H460 lung. The note with it: 10 µM unless noted.
Assay [6] has as its system HOP-92 NSCLC. The note with it: 10 µM unless noted.
Assay [7] relates to NCI-H522 lung. The settings on record: 10 µM unless noted.
For assay [8], the system named is A549/ATCC NSCLC. The settings on record: 10 µM unless noted.
The test system of assay [9] is 786-0 renal. The note with it: 10 µM unless noted.
In assay [10] the test system is COLO 205 colon. The settings on record: 10 µM unless noted.
For assay [11], the system named is DU-145 prostate. The settings on record: 10 µM unless noted.
The test system of assay [12] is K-562 leukemia. The note with it: 10 µM unless noted.
The test system of assay [13] is MALME-3M melanoma. The note with it: 10 µM unless noted.
For assay [14], the system named is MDA-MB-231 breast. The settings on record: 10 µM unless noted.
Assay [15] deals with RXF 393 renal. The note with it: 10 µM unless noted.
Assay [16] relates to SF-268 CNS. The settings on record: 10 µM unless noted.
The subject of assay [17] is SF-295 CNS. The settings on record: 10 µM unless noted.
Assay [18] has as its system SF-539 CNS. The settings on record: 10 µM unless noted.
Assay [19] relates to UACC-257 melanoma. The note with it: 10 µM.
In assay [20] the test system is M14 melanoma. The note with it: 10 µM unless noted.

The panel holds about 83,000 compounds, 20% with a hit somewhere; the sample as a whole holds those more often.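 Assay: single dose, 48 h. Readout: percent growth (0 = no net growth; negative = cell death). Active: <10.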 Values without a mark were called inactive. Activity calls are given as the source filed them.

On to `COc1cc(Cn2c(SCC(=O)Nc3ccc(Cl)cc3)nc3ccccc3c2=O)cc(OC)c1OC`, for which the growth in assay [1] was 73%; in assay [2] it was 39.1%; in assay [3] it was 64.4%; in assay [4] it was 54%; in [5] it was 17.7%; in assay [6], -20.8% (active). For the same molecule, the growth in assay [7] was 40.9%; in assay [8] it was 64.9%; in assay [9], -11% (active); in assay [10], 92.9%; in assay [11], 66.5%; in assay [12] it was 45.7%. The growth in assay [13] is 9.48% (active); in [14], 49.3%; in [15] it was 19.1%; in assay [16], 46.5%; in assay [17] it was 62.2%; in assay [18], -14% (active). Further, the growth in [19] was 73.8%; in [20], 74.9%.
Turning to `COc1ccc(/C=C/C(=O)c2ccc(NC(=O)CN3CCN(c4cc5c(cc4F)c(=O)c(C(=O)O)cn5C4CC4)CC3)cc2)cc1`, the growth was 99.6% in [1]; 94.8% in assay [2]; 96.1% in assay [3]; 98.2% in [4]; 112% in assay [5]; 90.6% in [6]. The growth is 111% in assay [7]; 96.8% in assay [8]; 89.8% in assay [9]; 120% in assay [10]; 126% in [11]; 104% in assay [12]. For the same molecule, the growth in [13] is 94.5%; in assay [14], 96.2%; in assay [15], 98.4%; in assay [16], 113%; in assay [17], 95.3%; in assay [18], 108%. Also, the growth is 96.5% in assay [19] and 96.9% in [20].
Consider `CN(C)c1ncc(-c2ccc(C(F)(F)F)cc2)c(NC2CCCCCC2)n1`, for which the growth in [1] was 58.5%; in [2], 61.9%; in assay [3], 95.4%; in assay [4] it was 88.2%; in assay [5], 55.4%; in assay [6] it was -1.97% (active). For the same molecule, the growth is 43.6% in [7]; 57.5% in assay [8]; 67.2% in assay [9]; 50% in [10]; 84.9% in assay [11]; 28.2% in assay [12]. Further, the growth in assay [13] is 5.4% (active); in [14] it was 83.4%; in assay [15], 78.8%; in assay [16], 80.8%; in [17] it was 32.7%; in [18], 97.3%. Besides, the growth is 38.1% in assay [19] and 44.5% in [20].
Regarding `COc1cc(OC)c(C(=O)/C=C/c2cccc(C(F)(F)F)c2)c(OC)c1`, the growth was 5.06% (active) in [1]; 25.1% in assay [2]; 13.2% in assay [3]; 18.7% in assay [4]; -1.87% (active) in assay [5]; 2.76% (active) in [6]. The growth in [7] was -31.8% (active); in assay [8] it was 6.1% (active); in [9], 13.4%; in assay [10], 12.9%; in [11], 11.6%; in assay [12] it was 11.8%. The growth is 51.4% in [13]; 20.7% in assay [14]; -12.9% (active) in [15]; 14.7% in assay [16]; 17.4% in [17]; -0.21% (active) in [18]. The growth in assay [19] is 31.3%; in assay [20], 9.53% (active).
With `CC(C)[C@H](CO)Nc1nc(Nc2ccc(C(=O)NCCNS(=O)(=O)c3cccc4c(N(C)C)cccc34)c(Cl)c2)c2ncn(C(C)C)c2n1`, the growth was 25.3% in assay [1]; 22% in [2]; 15.4% in assay [3]; 1.86% (active) in assay [4]; 16.2% in assay [5]; -9.2% (active) in assay [6]. Also, the growth in assay [7] is -31.5% (active); in assay [8] it was 0.602% (active); in assay [9], -1.14% (active); in assay [10], -69.3% (active); in assay [11] it was 29%; in [12], 10.9%. The growth in assay [13] is 51.2%; in assay [14] it was 7.36% (active); in [15], -57.1% (active); in [16], 0.765% (active); in assay [17], -16.5% (active); in assay [18], -50.2% (active). Also, the values for the growth in assay [19] and in [20] were 3.15% (active) and 23.5%, respectively.
Regarding `COC1=CC(c2ccc[nH]2)=N/C1=C\c1[nH]c(C)c(C(=O)CCCCC(=O)NCc2ccccc2)c1C`, the growth in assay [1] is 31.6%; in [2], 28.6%; in [3], 77%; in assay [4], 57.1%; in assay [5], 1.07% (active); in [6] it was -55.5% (active). The growth in [7] was -33.5% (active); in assay [8] it was 1.81% (active); in assay [9], 18.9%; in assay [10], 55.2%; in assay [11], 17%; in assay [12], 74.5%. Moreover, the growth in [13] was 76.7%; in assay [14] it was -30.5% (active); in assay [15], -72.3% (active); in assay [16] it was 54.9%; in [17], 51.2%; in [18], 56.6%. The growth is 86.9% in assay [19] and 36.2% in assay [20].
As to `C=CCN=C1NC(=O)/C(=C/c2cc(C(C)(C)C)c(O)c(C(C)(C)C)c2)S1`, the growth in assay [1] is 90.2%; in [2] it was 97.7%; in assay [3], 87.9%; in assay [4] it was 77.2%; in assay [5] it was 72.8%; in [6], 82.2%. Besides, the growth in [7] is 44.5%; in assay [8], 63.4%; in [9] it was 66.1%; in [10], 81.3%; in [11], 84%; in assay [12] it was 30.8%. In addition, the growth in [13] was 75.4%; in [14] it was 86.8%; in assay [15], 62.4%; in [16] it was 82%; in assay [17], 69.3%; in assay [18], 87.6%. In addition, the growth in [19] was 93%; in assay [20], 52.4%.
For `CC(C)C[C@H](NC(=O)[C@@H](Cc1ccccc1)n1ccc(Nc2ccccc2)cc1=O)B(O)O`, the growth in assay [1] is 6.41% (active); in assay [2], -72% (active); in assay [3], 43.5%; in assay [4] it was -21.6% (active); in [5], 8.89% (active); in assay [6], -31.4% (active). Further, the growth in [7] was -53.7% (active); in [8], 17%; in assay [9], 17.2%; in assay [10] it was 13.8%; in assay [11], 35.3%; in assay [12], 3.2% (active). Further, the growth is -39.1% (active) in assay [13]; -24.8% (active) in assay [14]; -80.2% (active) in [15]; -31.6% (active) in assay [16]; -20.6% (active) in assay [17]; -17.7% (active) in assay [18]. Besides, the figures for the growth in [19] and in assay [20] were -36.6% (active) and 9.32% (active), respectively.
